# Peg3 prom inh: inhibitors of Peg3 promoter | HeLa PEG-Prom luciferase reporter, luminescence, overnight | inhibition, % at 20 µM | actives 1.7% (n = 360,000);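 active means inhibition of at least 50% at 20 µM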
# TRPM1 prom inh: reduces MITF-dependent TRPM1 promoter luciferase signal. actives 0.83% (n = 330,000). inhibition, % at 12.5 µM. SK-MEL-5 TRPM1 promoter luciferase, 24 h;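 active means mean inhibition across replicates of 60% or more, whatever share of single replicates reaches that level; inconclusive means some that reach 60%, reason not given; inactive means mean inhibition across replicates below 60%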
# CF NFkB inh: blocks PAF-induced NF-kB reporter in cystic fibrosis cells; KKLEB NF-kB-GFP reporter, GFP fluorescence overnight; inhibition, % at 5 µM; actives 0.86% (n = 360,000);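 active means at least 50% inhibition at 5 µM, scaled per plate between neutral and stimulator controls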;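 further: PAF is a Pseudomonas aeruginosa culture filtrate used as stimulus; plate controls were PAF-stimulated DMSO wells for no effect and unstimulated DMSO wells for full effect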
# KKLEB tox: reduces viability of KKLEB cystic fibrosis airway cells; KKLEB CF airway cells viability, ATPlite luminescence, overnight; hits give low values; cells stimulated with P. aeruginosa culture filtrate; activity change (cytotoxicity), % at 5 µM; actives 0.36% (n = 360,000); AID 602141;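 active means corrected activity change at or below -50% at 5 µM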
# HIF-2a block: blocks HIF-2a reporter activity. 786-0 RCC cells HIF-2a reporter, luciferase luminescence, overnight. inhibition, % at 18.8 µM. actives 0.72% (n = 360,000). AID 624352;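 active means inhibition of the luminescence signal of 40% or more relative to plate controls, in a single-dose primary screen at 18.75 µM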
# Shn3 3UTR inh: inhibitors of Schnurri-3 3'UTR reporter in osteoblasts; inhibition, % at 12.5 µM; actives 0.52% (n = 360,000); AID 588674; Clone20 osteoblast Shn3 3'UTR firefly luciferase, 24 h;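 active means mean inhibition of at least 75% with every replicate also reaching 75%; inconclusive means mean inhibition at least 75% but some replicate below; inactive means mean inhibition below 75%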;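 further: 0% = median of neutral control wells and 100% = pilot-screen positive control compound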
# * marks the source's active call; other numbers are inactive results; ? = inconclusive; . = no result given. Only some compounds are listed: those with a hit (about 2.7% of all), similar ones and a draw of the others.
SMILES,Peg3 prom inh,TRPM1 prom inh,CF NFkB inh,KKLEB tox,HIF-2a block,Shn3 3UTR inh
NC(=O)c1sc2nc3c(c(-c4cccnc4)c2c1N)CCC3,-1,-8,9,10,-1,-3
O=C(NC(c1ccc(Cl)cc1)c1cnccn1)C1CCN(CCOc2ccc(F)cc2)CC1 (stereo unspecified),-3,.,16,-6,10,-3
CCN1c2ccccc2NC2N=C(OC)C(c3ccccc3)C21 (stereo unspecified),7,87*,5,-5,-16,47
COc1ccc(-c2csc3ncnc(N4CCN(c5ccccc5OC)CC4)c23)cc1,37,-9,16,-7,14,-19
CC(CCc1ccccc1)NC(=O)COC(=O)c1cc(NS(=O)(=O)c2ccc(Cl)c([N+](=O)[O-])c2)ccc1O (stereo unspecified),57*,3,2,3,55*,-36
CC12CCC3C(CCC4CC(O)CCC43C)C1CC(=O)C2 (stereo unspecified),-9,.,-29,19,-23,13
CCCCC(=O)O[C@]1(C(=O)CO)CC[C@H]2[C@@H]3CCC4=CC(=O)CC[C@]4(C)[C@H]3[C@@H](O)C[C@@]21C,-6,-10,57*,30,12,19
Cc1oc2c(c1C(=O)c1ccccc1)C(=O)C(=O)c1ccccc1-2,108*,-15,88*,-23,88*,33
O=C(Nc1ccn(CCCN2CCN(Cc3ccc(F)cc3)CC2)c(=O)n1)OCc1ccccc1,-4,.,-8,-1,10,0
COc1ccc(C(=O)NCCN(C)C)c2nc3ccccc3cc12,92*,95*,-154,8,1,93*
COc1ccc(C(=O)NCCNc2nc3cc(C)cc(C)c3cc2C#N)nc1,.,.,.,.,-11,.
NC(N)=N/N=C/c1ccc(OCc2ccc(Cl)cc2)cc1,110*,-35,35,-31,-124,73
CNC(=O)C(=O)NCCN1CCN(C(=O)c2ccc([N+](=O)[O-])cc2)CC1,10,-1,4,7,5,-2
COc1ccc(OC)c(CCNC(=O)c2ccc3c(c2)N(Cc2ccccc2)CCS3)c1,22,-20,-5,1,5,2
CCn1c(/C=C/c2cc(Br)ccc2O)nc2ccccc2c1=O,68*,15,30,-10,22,-2
Cc1cccc(C)c1N1C(=O)c2ccccc2NC(=O)C1C(=O)NCCOc1ccccc1 (stereo unspecified),.,.,.,.,13,.
O=c1cc(CN2CCN(c3ccc(Cl)c(Cl)c3)CC2)c2c(ccc3ccccc32)o1,-37,.,13,-13,5,3
CC(C)Cn1c(C(C)C)nc([N+](=O)[O-])c1Sc1ccc(Cl)cn1,18,10,27,-12,16,-20
O=C(CNC(=O)c1ccccc1)NCCc1ccc(O)c(O)c1,13,2,-24,0,2,9
O=C(NCc1ccccc1C(F)(F)F)c1cccc2c1C(=O)c1ccc(N3CCC(N4CCCCC4)CC3)cc1S2(=O)=O,106*,.,4,-13,-13,?
CN(C)CCCn1c(SCC(=O)N2c3ccccc3Sc3ccccc32)nc2ccccc2c1=O,107*,26,41,-31,7,-7
O=[N+]([O-])c1cc(-c2csc(NCCc3nc4cc(Cl)c(Cl)cc4n3CCCO)n2)ccc1Cl,92*,-21,-16,-22,3,-28
Cc1ccc(-c2cc(C(=O)N3CCN(c4ncccn4)CC3)c3cc(Br)ccc3n2)o1,52*,-14,-8,0,10,51
C[C@@H]1CN([C@@H](C)CO)C(=O)CCCn2cc(nn2)CO[C@H]1CN(C)S(=O)(=O)c1ccc2ccccc2c1,-16,.,-1,-11,3,-2
COc1ccc([C@@H]2C[C@H]3[C@@H](CN2S(=O)(=O)c2ccccc2)C(=O)C[C@@H](c2ccc(OC)cc2)N3S(=O)(=O)c2ccccc2)cc1,-18,.,7,0,0,10
SMILES,Peg3 prom inh,TRPM1 prom inh,CF NFkB inh,KKLEB tox,HIF-2a block,Shn3 3UTR inh
COCCNC(=O)C1(C)CCN(Cc2cccc(Oc3ccccc3)c2)C1 (stereo unspecified),2,.,-14,14,6,-23
CCCSc1cc(N2CCN(C)CC2)nc(-c2ccc(OC)cc2)n1,55*,-10,-2,-9,10,7
C[C@H](O)CNC(=O)c1[nH]cnc1C(=O)Nc1cccc(Cl)c1,1,.,6,1,-25,-2
O=C(NC(c1ccc(-c2ccccc2)cc1)c1cnccn1)C1CCN(CCCOc2ccccc2)CC1 (stereo unspecified),103*,.,28,-20,-10,-4
NC(=O)CC(NC(=O)Cc1ccc(Br)cc1)c1ccc(NC2CCCCCCC2)c([N+](=O)[O-])c1 (stereo unspecified),23,-6,-22,-16,3,-4
Cc1ccc(S(=O)(=O)c2c(C)nn(C(C)(C)C)c2OC(=O)c2ccco2)cc1,45,-8,22,-2,-18,-1
COC(=O)c1c(-c2cccc3ccccc23)csc1NC(=O)Cc1ccc(OC)c(OC)c1,34,17,26,-5,15,87*
Cc1cc(Br)c(OCc2ccc(C(=O)N/N=C/c3ccc[nH]3)cc2)c(Br)c1,100*,.,71*,-85*,8,97*
COc1cc(OC)c(OC)cc1/C=C1\CC(C)C/C(=C\c2cc(OC)c(OC)cc2OC)C1=O (stereo unspecified),58*,51,22,9,29,94*
O=C(Nc1ccc(F)cc1)C(c1cccc(F)c1)N1CCN(c2cccc(C(F)(F)F)n2)CC1 (stereo unspecified),.,.,.,.,-42,.
CC(C)NC(=O)C1(C)CCN1CCC(=O)c1ccccc1 (stereo unspecified),19,.,-24,11,0,-74
COc1cc(OC)cc(C(=O)Nc2cccc3cccnc23)c1,-26,-7,-22,0,-58,-73
Cn1cnc([N+](=O)[O-])c1S(=O)(=O)c1ccc(Cl)cc1,104*,24,-13,7,25,13
CCOC(=O)N/N=C\c1ccc([N+](=O)[O-])s1,-148,29,-2,-10,-21,-11
CCN(C[C@H]1N[C@@](CC)(C(=O)OC)[C@H]2C(=O)N(Cc3ccccc3)C(=O)[C@@H]12)C(=O)c1ccc(C(C)(C)C)cc1,62*,-4,85*,-58*,-20,18
CCc1nc2c(OCCC3CCCCC3)cccn2c1N(C=O)Cc1ccccc1,66*,.,39,-24,12,9
Cc1cc2nc(-c3ccc(SCC(=O)Nc4nccs4)nc3)[nH]c2cc1C,14,74*,58*,-59*,-155,9
Cn1nccc1C(=O)N/N=C/c1c(O)ccc2ccccc12,25,72*,-30,-7,-75,94*
Cc1ccc(C(=O)Nc2cccc(C(F)(F)F)c2)cc1Nc1ncnc2nc[nH]c12,38,.,69*,8,26,51
